# Assay results taken from the supplement of paper PMC8047044.
# Tested on: Neuro-2a
# Assay: neurite formation score, plate-normalized to DMSO control mean 5.04 (score (0-8 scale)); higher = more or longer neurites
# Conditions: 1 µM
# Procedure: (§1)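 Neuro-2a mouse neuroblastoma cells in PLL-coated 96-well plates were pre-treated for 1 h in DMEM(+) with each kinase inhibitor at 1 µM, then switched to serum-free DMEM(-) with inhibitor to induce neurite outgrowth and fixed about 2-3 h later. Three blinded observers scored neurite formation from 0 (no neurites) to 8 (long neurites on almost all cells).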
row,Compound,neurite formation score
1,Cc1ncc(CCCN(C)C)cc1Nc1ncc2c(n1)-c1ccc(C(F)(F)F)cc1NC(=S)C2,5.29
2,CCNc1nc(Nc2cc(F)c(C(=O)N3CCOCC3)cc2OC)ncc1C(F)(F)F,3.21
3,Cc1cc(Nc2cc(N3CCN(C)CC3)nc(/C=C/c3ccccc3)n2)n[nH]1 [ENMD-2076 L-(+)-Tartaric acid],3.8
4,CC(C)(C)n1nc(Cc2cccc3ccccc23)c2c(N)ncnc21,4.63
5,CCn1c(=O)c(-c2ccc(-c3cncs3)cc2Cl)cc2cnc(Nc3ccc(N4CCN(C)CC4)cc3)nc21,4.96
6,Cc1nc(-c2cn3c(n2)-c2ccc(-c4cnn(C(C)(C)C(N)=O)c4)cc2OCC3)n(C(C)C)n1,5.29
7,COc1cc(C(=O)N2CCC(N3CCN(C)CC3)CC2)ccc1Nc1ncc2c(n1)N(C)c1ccccc1C(=O)N2C,4.36
8,COc1ccc(-c2cnc3c(-c4cccc5ncccc45)cnn3c2)cc1,3.88
9,FC(F)(F)c1ccc(/C=C/c2nc(COc3ccc(CCCCn4ccnn4)cc3)co2)cc1 [Mubritinib (TAK 165)],4.47
10,Cc1[nH]c(/C=C2\C(=O)Nc3ccc(S(=O)(=O)Cc4c(Cl)cccc4Cl)cc32)c(C)c1C(=O)N1CCC[C@@H]1CN1CCCC1,3.91
11,CC(C)c1cnn2c(NCc3ccccc3)cc(NCCCCCCN)nc12,4.57
12,C=CC(=O)N1CCC[C@@H](n2nc(-c3ccc(Oc4ccccc4)cc3)c3c(N)ncnc32)C1,3.24
13,FC(F)(F)c1ccc(CNc2ccc(Cc3c[nH]c4ncc(Cl)cc34)cn2)cn1 [Pexidartinib (PLX3397)],4.54
14,CN(c1ccccc1CNc1nc(Nc2ccc3c(c2)CC(=O)N3)ncc1C(F)(F)F)S(C)(=O)=O,4.29

# Tested on: Neuro-2a
# Assay: as above
# Conditions: 0.1 µM
# Procedure: as §1, with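 “at 0.1” for “at 1”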
row,Compound,neurite formation score
1,CCOc1cc2ncc(C#N)c(Nc3ccc(F)c(Cl)c3)c2cc1NC(=O)/C=C/CN(C)C [Pelitinib (EKB-569)],4.38
2,Cc1cc(Nc2ncc(Cl)c(Nc3ccccc3S(=O)(=O)C(C)C)n2)c(OC(C)C)cc1C1CCNCC1,5.21
3,C=CCc1ccc(O)c(-c2ccc(O)c(CC=C)c2)c1 [Honokiol],2.76
4,O=C(c1ccc(F)c(F)c1Nc1ccc(I)cc1F)N1CC(O)([C@@H]2CCCCN2)C1 [Cobimetinib],4.71
5,COc1cc2c(Oc3ccc(NC(=O)C4(C(=O)Nc5ccc(F)cc5)CC4)cc3F)ccnc2cc1OCCCN1CCOCC1,3.38
6,N#CC(=C(/N)Sc1ccccc1N)/C(C#N)=C(\N)Sc1ccccc1N,5.71
7,CC(C)CC(=O)Nc1n[nH]c2c1CN(C(=O)C1CCN(C)CC1)C2(C)C,4.54
8,C=CC(=O)N1CCC(Oc2cc3c(Nc4ccc(Cl)c(Cl)c4F)ncnc3cc2OC)CC1 [Poziotinib],3.76
9,Cc1c(F)cc(C(=O)NC2CC2)cc1-c1ccc(C(=O)NCC(C)(C)C)cn1 [Losmapimod],4.75
10,CC(C)(C)c1nc(-c2cccc(NS(=O)(=O)c3c(F)cccc3F)c2F)c(-c2ccnc(N)n2)s1,5.25
11,C[C@@H](Oc1cc(-n2cnc3ccc(CN4CCN(C)CC4)cc32)sc1C(N)=O)c1ccccc1C(F)(F)F,3.58
12,N#CCNC(=O)c1ccc(-c2ccnc(Nc3ccc(N4CCOCC4)cc3)n2)cc1,4.92
13,Cc1cc(CS(=O)(=O)c2ccccc2)cc(OCc2ccc(CN3CCC[C@@H]3CO)cc2)c1,5.58
14,C=CC(=O)Nc1cccc(Nc2nc(Nc3ccc(NC4CN(CCF)C4)cc3OC)ncc2C(F)(F)F)c1,4.08
15,COc1cc2ncnc(Nc3cccc(Br)c3)c2cc1OC,5.09
16,C[C@H]1[C@H](C)CC[C@]2(C(=O)O)CC[C@]3(C)C(=CC[C@@H]4[C@@]5(C)C[C@@H](O)[C@H](O)[C@@](C)(CO)[C@@H]5CC[C@]43C)[C@H]12 [Asiatic acid],5.08
17,"Cc1[nH]c(/C=C2\C(=O)Nc3ccccc32)c(C)c1CCC(=O)O [TSU-68 (SU6668,Orantinib)]",4.54
18,NC1(Cc2ccc(Cl)cc2)CCN(c2ncnc3[nH]ccc23)CC1,4.92
19,CCS(=O)(=O)N1CC(CC#N)(n2cc(-c3ncnc4[nH]ccc34)cn2)C1,4.58
20,Cc1cc(C)nc(NS(=O)(=O)c2ccc(NC(=S)NC(=O)COc3ccc(Br)cc3Cl)cc2)n1,3.88

row,Compound,neurite formation score
1,NCC(=O)Nc1ccc(-n2nc(C(F)(F)F)cc2-c2ccc3c(ccc4ccccc43)c2)cc1,5.04
2,"CN1CCN(c2ccc3nc(-c4c(N)c5c(F)cccc5[nH]c4=O)[nH]c3c2)CC1 [Dovitinib (TKI-258, CHIR-258)]",4.08
3,CC(C)n1nc(-c2ccc3oc(N)nc3c2)c2c(N)ncnc21,5.25
4,CCCCOc1c(C(=O)c2c(F)cc(C)cc2F)c[nH]c2nncc1-2,4.92
5,Cc1nc2c(-c3cnc(N)nc3)nc(N3CCOCC3)nc2n1C(C)C,4.25
6,C[C@]1(O)C[C@@H](c2nc(-c3ccc4ccc(-c5ccccc5)nc4c3)c3c(N)nccn32)C1 [Linsitinib],4.54
7,Cc1ncc(CCCN(C)C)cc1Nc1ncc2c(n1)-c1ccc(C(F)(F)F)cc1NC(=S)C2,4.92
8,CCNc1nc(Nc2cc(F)c(C(=O)N3CCOCC3)cc2OC)ncc1C(F)(F)F,3.75
9,Cc1cc(Nc2cc(N3CCN(C)CC3)nc(/C=C/c3ccccc3)n2)n[nH]1 [ENMD-2076 L-(+)-Tartaric acid],4.76
10,CC(C)(C)n1nc(Cc2cccc3ccccc23)c2c(N)ncnc21,4.58
11,CCn1c(=O)c(-c2ccc(-c3cncs3)cc2Cl)cc2cnc(Nc3ccc(N4CCN(C)CC4)cc3)nc21,4.25
12,Cc1nc(-c2cn3c(n2)-c2ccc(-c4cnn(C(C)(C)C(N)=O)c4)cc2OCC3)n(C(C)C)n1,4.92
13,COc1cc(C(=O)N2CCC(N3CCN(C)CC3)CC2)ccc1Nc1ncc2c(n1)N(C)c1ccccc1C(=O)N2C,4.92
14,COc1ccc(-c2cnc3c(-c4cccc5ncccc45)cnn3c2)cc1,2.08
15,FC(F)(F)c1ccc(/C=C/c2nc(COc3ccc(CCCCn4ccnn4)cc3)co2)cc1 [Mubritinib (TAK 165)],4.76
16,Cc1[nH]c(/C=C2\C(=O)Nc3ccc(S(=O)(=O)Cc4c(Cl)cccc4Cl)cc32)c(C)c1C(=O)N1CCC[C@@H]1CN1CCCC1,5.04
17,CC(C)c1cnn2c(NCc3ccccc3)cc(NCCCCCCN)nc12,4.88
18,C=CC(=O)N1CCC[C@@H](n2nc(-c3ccc(Oc4ccccc4)cc3)c3c(N)ncnc32)C1,4.38
19,FC(F)(F)c1ccc(CNc2ccc(Cc3c[nH]c4ncc(Cl)cc34)cn2)cn1 [Pexidartinib (PLX3397)],5.42
20,CN(c1ccccc1CNc1nc(Nc2ccc3c(c2)CC(=O)N3)ncc1C(F)(F)F)S(C)(=O)=O,3.58
